Here are results for three molecules from PubChem BioAssay AID602385 (Sanford-Burnham Center for Chemical Genomics, 2012).

Out of some 2,300 compounds screened, about 180 (7.8%) were called active. Only a selection was taken, and actives are over-represented in it overall. Values without a mark were called inactive.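 The calls were made as follows: active = average inhibition of at least 30% in the single-concentration confirmation test; inactive = the rest.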

This test deals with DNA (cytosine-5)-methyltransferase 1 (Homo sapiens) (UniProt P26358). Briefly: DNMT1 methyltransferase inhibitor retest, confirmation, biochemical, molecular beacon, fluorescence, single concentration (AID 602385). Particulars: DNMT1 molecular beacon HinP1I cleavage, at 10 µM, hits give high values.
Chain of DNA (cytosine-5)-methyltransferase 1 (Homo sapiens) (P26358 504-1616 limits assumed): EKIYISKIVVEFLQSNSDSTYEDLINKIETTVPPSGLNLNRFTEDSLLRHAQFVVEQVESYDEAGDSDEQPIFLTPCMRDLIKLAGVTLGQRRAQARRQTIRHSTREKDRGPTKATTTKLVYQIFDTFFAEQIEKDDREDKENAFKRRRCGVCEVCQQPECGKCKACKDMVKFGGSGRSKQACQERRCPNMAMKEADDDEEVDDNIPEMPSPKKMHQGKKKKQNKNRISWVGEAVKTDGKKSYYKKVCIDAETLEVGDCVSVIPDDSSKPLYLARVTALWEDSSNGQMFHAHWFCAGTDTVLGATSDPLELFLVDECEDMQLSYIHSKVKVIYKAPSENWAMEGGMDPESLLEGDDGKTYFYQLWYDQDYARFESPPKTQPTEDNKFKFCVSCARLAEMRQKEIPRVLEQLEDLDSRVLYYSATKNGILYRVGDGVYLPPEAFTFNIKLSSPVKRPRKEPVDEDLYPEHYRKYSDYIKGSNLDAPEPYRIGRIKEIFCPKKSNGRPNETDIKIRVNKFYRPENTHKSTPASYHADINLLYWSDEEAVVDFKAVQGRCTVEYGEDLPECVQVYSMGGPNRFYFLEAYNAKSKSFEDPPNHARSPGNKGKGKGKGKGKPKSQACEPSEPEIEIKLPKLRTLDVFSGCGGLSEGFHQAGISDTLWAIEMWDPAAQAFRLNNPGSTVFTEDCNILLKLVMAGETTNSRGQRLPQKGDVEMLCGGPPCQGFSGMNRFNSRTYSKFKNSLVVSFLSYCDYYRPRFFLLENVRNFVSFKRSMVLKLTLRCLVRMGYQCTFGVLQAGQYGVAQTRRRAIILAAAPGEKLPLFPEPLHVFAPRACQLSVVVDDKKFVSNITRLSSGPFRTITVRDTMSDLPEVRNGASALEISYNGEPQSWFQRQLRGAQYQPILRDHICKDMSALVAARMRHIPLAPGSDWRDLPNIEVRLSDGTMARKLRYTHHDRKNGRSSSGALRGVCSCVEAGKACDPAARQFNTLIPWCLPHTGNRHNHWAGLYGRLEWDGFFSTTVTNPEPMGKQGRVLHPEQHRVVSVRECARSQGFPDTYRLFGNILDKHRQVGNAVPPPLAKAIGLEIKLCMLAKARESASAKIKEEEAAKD
One may read the inhibition as the drop in the measured response relative to a control, in per cent. For the molecule `Cc1c(C(=O)O)cccc1-n1c(C)cc(/C=C2\C(=O)NC(=O)N(c3ccc4c(c3)OCO4)C2=O)c1C`, the inhibition is 35.1% (active).

As to `CC1=C(C(=O)Nc2ccccc2)SCCO1`, the inhibition was 6.68%.

Consider `O=C1NC(=O)N(Cc2ccco2)C(=O)/C1=C\c1ccc(-c2ccc(F)cc2)o1`, for which the inhibition was 8.93%.
